# Source: PubChem BioAssay (EPA / NIEHS)
# Results filed as inconclusive are left out. The source holds several records for some structures; these can differ, active in one and inactive in another. Calls of active or inactive are those of the source. How the source made its calls: active means hit-call score of the fitted dose curve at least 0.9, where 1 is the maximum; inconclusive means response in the unintended direction; inactive means score below 0.9.
# What was measured:
# [1] = target: Luciferin 4-monooxygenase (Photinus pyralis) (UniProt P08659); test: CCTE_Simmons_QuantiLum_inhib_2: CCTE's Firefly Luciferase Inhibition Assay, Simmons Lab (AID 2283767);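 on AC50: potency for inhibitors that lower luciferase luminescence relative to DMSO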
# Luciferin 4-monooxygenase (Photinus pyralis), sequence (P08659 whole entry, looked up): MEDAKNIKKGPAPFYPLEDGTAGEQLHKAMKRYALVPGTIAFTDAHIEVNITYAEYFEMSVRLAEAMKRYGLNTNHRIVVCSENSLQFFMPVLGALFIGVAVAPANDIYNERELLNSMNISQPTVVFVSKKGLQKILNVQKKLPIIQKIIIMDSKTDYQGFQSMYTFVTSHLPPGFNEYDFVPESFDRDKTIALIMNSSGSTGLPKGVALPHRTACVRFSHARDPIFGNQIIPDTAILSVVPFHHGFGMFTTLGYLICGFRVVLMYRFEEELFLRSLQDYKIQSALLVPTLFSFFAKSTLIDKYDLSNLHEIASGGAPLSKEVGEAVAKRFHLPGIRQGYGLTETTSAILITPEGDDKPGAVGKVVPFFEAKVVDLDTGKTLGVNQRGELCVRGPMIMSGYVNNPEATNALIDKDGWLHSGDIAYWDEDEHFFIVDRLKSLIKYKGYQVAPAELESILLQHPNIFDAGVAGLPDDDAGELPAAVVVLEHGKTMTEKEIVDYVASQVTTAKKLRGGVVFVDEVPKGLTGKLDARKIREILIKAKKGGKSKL
# Outline: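 Eight test concentrations, 5 nM up to 87.5 uM final, preincubated 30min at 37C in the dark with purified luciferase (0.5% DMSO final). Detection reagent (150uM D-luciferin, 147uM dATP, 75uM CoA, pH 7.8) injected per well before kinetic luminescence read; three replicates.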
# [2] = ACEA_AR_antagonist_AUC_viability: ACEA Biosciences xCELLigence Real-Time Cell Analysis on Androgen Receptor Antagonism for Viability (AID 2283776);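 further: 22Rv1 human prostate cancer cells growing on impedance electrode plates; area under impedance growth curve at 80 h after dosing as viability; hits lower the growth signal relative to DMSO meaning cytotoxicity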
# Outline: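 Viability endpoint from label-free cell-index monitoring: 22Rv1 cultures treated with an eight-point 1:4 dilution series starting at 100 uM final, AUC at 80 h fitted against DMSO.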
# [3] = STM_H9_NormalizedViability: Cytotoxicity Assessment at 120 hours in the Stemina devTOX quickPredict H9 human embryonic stem cell (hESC)-based Assay (AID 2283784)
# Outline: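 Viability endpoint: background-corrected CellTiter-Fluor RFU expressed relative to the 0.1% DMSO mean on each plate. Undifferentiated H9 cells were treated with daily re-dosing and media change, and loss of signal was fitted.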
# [4] = ACEA_AR_agonist_AUC_viability: ACEA Biosciences xCELLigence Real-Time Cell Analysis on Androgen Receptor Agonism for Viability (AID 2283775);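 on AC50: viability read 80 hours after compound addition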
# Outline: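 22Rv1 cells; impedance growth kinetics; 8-pt 1:4 dilutions from 100 uM top final, ≤0.5% DMSO; n = 2; 80 h read; AUC viability, loss-of-signal vs DMSO.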
# AR (gene 367) [5] = target: AR (gene 367) (UniProt P10275); test: ACEA_AR_antagonist_80hr: ACEA Biosciences xCELLigence Real-Time Cell Analysis on Androgen Receptor Antagonism for Proliferation (AID 2283787);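 further: 22Rv1 human prostate cancer cells with growth followed by electrical impedance; hits lower the impedance growth signal relative to DMSO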
# AR (gene 367), sequence (P10275 whole entry, looked up): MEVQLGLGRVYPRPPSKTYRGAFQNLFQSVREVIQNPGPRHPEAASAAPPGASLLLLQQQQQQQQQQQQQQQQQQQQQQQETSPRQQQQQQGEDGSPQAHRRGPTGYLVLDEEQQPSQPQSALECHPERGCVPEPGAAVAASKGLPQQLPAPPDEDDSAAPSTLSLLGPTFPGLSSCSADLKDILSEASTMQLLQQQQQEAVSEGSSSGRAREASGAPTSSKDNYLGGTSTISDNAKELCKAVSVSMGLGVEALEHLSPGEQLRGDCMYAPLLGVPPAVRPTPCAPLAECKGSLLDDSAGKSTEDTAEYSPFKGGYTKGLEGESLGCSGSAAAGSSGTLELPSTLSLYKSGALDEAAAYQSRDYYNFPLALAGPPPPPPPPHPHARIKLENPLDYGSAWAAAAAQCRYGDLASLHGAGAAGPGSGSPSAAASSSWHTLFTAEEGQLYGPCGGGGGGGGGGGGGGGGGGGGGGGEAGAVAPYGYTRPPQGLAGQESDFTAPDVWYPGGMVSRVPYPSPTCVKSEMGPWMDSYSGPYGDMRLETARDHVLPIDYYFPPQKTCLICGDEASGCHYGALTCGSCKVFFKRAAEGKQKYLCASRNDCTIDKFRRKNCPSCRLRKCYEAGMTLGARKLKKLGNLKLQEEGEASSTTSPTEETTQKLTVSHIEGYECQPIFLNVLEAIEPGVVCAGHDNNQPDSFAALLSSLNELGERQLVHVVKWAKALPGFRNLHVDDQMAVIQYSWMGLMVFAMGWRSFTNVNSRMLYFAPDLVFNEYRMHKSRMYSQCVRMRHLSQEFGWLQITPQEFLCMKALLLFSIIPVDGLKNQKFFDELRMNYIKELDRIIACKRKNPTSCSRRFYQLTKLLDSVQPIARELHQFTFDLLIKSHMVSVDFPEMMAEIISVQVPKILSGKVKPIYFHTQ
# Outline: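 Using 22Rv1 cells held in assay medium, we dosed compounds (100 uM maximum final, 1:4 serial, eight points, 0.5% DMSO at top) and recorded cell-electrode impedance; the 80 hr timepoint was analyzed against DMSO.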
# AR (gene 367) [6] = target: AR (gene 367) (UniProt P10275); test: ACEA_AR_agonist_80hr: ACEA Biosciences xCELLigence Real-Time Cell Analysis on Androgen Receptor Agonism for Proliferation (AID 2283783);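 further: hits increase impedance growth signal above DMSO baseline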
# Outline: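 Real-time cell-growth kinetics were recorded by electrode impedance in 22Rv1 cells exposed to test chemicals up to 100 uM final; the 80 h timepoint served as the readout, fitted upward relative to DMSO controls, in biological duplicate.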
# [7] = ACEA_ER_AUC_viability: ACEA Biosciences xCELLigence Real-Time Cell Analysis on Estrogen Receptor Agonism for Viability (AID 2283782);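 further: hit means loss of impedance signal meaning reduced cell growth or viability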
# Outline: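 Continuous-exposure impedance cell analysis uses T-47D cells in charcoal-stripped serum, eight 1:4 dilutions topping at 100 uM final, biological duplicate. Area under the growth curve at 80 h is fitted against DMSO baseline.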
smiles,measurement,setting,value
CCOC(=O)c1ccc(C2CCC(NC[C@H](O)COc3ccc(O)c(NS(C)(=O)=O)c3)CC2)cc1 (some centres not stated),outcome,[1],inactive
same,AC50,[2],24.4 µM (active)
same,outcome,[3],inactive
CCOc1cccc(-n2cc(C(=O)N3CCN(c4cc(C(=O)O)c5ccccc5c4)CC3)nc2-c2ccc(C)cc2)c1,outcome,[1],inactive
same,AC50,[4],7.41 µM (active)
same,AC50,[2],11.5 µM (active)
same,AC50,AR (gene 367) [5],12.5 µM (active)
CC[C@H](C)C(=O)O[C@H]1C[C@@H](C)C=C2C=C[C@H](C)[C@H](CC[C@@H]3C[C@@H](O)CC(=O)O3)[C@H]21,AC50,[1],77.6 µM (active)
same,outcome,[1],inactive
same,outcome,[4],inactive
same,AC50,[2],50 µM (active)
same,outcome,[3],inactive
O=C(O)CCN(C1(C(=O)NO)CCCC1)S(=O)(=O)c1ccc(Oc2ccc(F)cc2)cc1,outcome,[1],inactive
same,outcome,[2],inactive
CC(C)=CCCC(C)=CC=O,outcome,[1],inactive
same,outcome,[2],inactive
same,outcome,[3],inactive
CC(C)=CCC/C(C)=C\CO,outcome,[1],inactive
same,outcome,[2],inactive
same,outcome,AR (gene 367) [6],inactive
CCn1nc(Cc2ccccc2)cc1C1CCN(C[C@H]2C[C@H](N(C)[C@@H](C(=O)O)C(C)C)C[C@@H]2c2cccc(F)c2)CC1,outcome,[1],inactive
same,AC50,[2],45 µM (active)
CN(C)c1ccc(Cc2ccc(N(C)C)cc2)cc1,outcome,[1],inactive
same,AC50,[2],50 µM (active)
Cc1ccc(N)cc1O,AC50,[1],17.4 µM (active)
same,AC50,[2],87.4 µM (active)
same,outcome,[7],inactive
same,outcome,AR (gene 367) [6],inactive
same,AC50,AR (gene 367) [5],74.4 µM (active)
On1ccccc1=S,AC50,[1],9 µM (active)
same,AC50,[4],9.92 µM (active)
same,AC50,[2],50 µM (active)
same,AC50,[3],8.35 µM (active)
CC(C)=CCCC(C)CCO (configuration not stated),outcome,[1],inactive
same,outcome,[4],inactive
same,outcome,[2],inactive
same,outcome,AR (gene 367) [5],inactive
Nc1nc2ncc(CNc3ccc(C(=O)N[C@@H](CCC(=O)O)C(=O)O)cc3)nc2c(=O)[nH]1,outcome,[1],inactive
same,outcome,[4],inactive
same,outcome,[2],inactive
same,outcome,[3],inactive
same,outcome,AR (gene 367) [5],inactive
Oc1ccc2c(c1)-c1ccccc1C2,outcome,[1],inactive
same,AC50,[4],50 µM (active)
same,AC50,[2],41.8 µM (active)
same,outcome,AR (gene 367) [6],inactive
same,AC50,AR (gene 367) [5],50 µM (active)
